Screening data: PubChem BioAssay, several laboratories
The list is not random: actives were taken first. Their share in the collection is about 1.5%.
CRFR2-BP ag: CRF-BP/CRF-R2 complex agonism; HEK293 CRF-R2/CRF-BP, calcium dye fluorescence (FLIPR); percent of saturating CRF peptide response; activation, % at 13.2 µM; actives 0.46% (n = 350,000);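 active means activation of at least 50%, plus an integration ratio under a set limit after plate pattern correction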;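 further: plate controls were neutral control wells without compound for no effect and CRF at EC100 for full effect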
IDE cell inh: inhibits human insulin-degrading enzyme in HEK cells. P14735. FAbetaB cleavage, fluorescence polarization. actives 0.41% (n = 320,000). inhibition, % at 5.59 µM;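 active means percent inhibition above the average of all tested compounds plus 3 SD, set per screening campaign, cut at about 16% in these data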;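 further: IDE supplied by intact live HEK cells; FP after avidin binding of uncleaved biotin substrate so inhibition keeps polarization high; 0% = DMSO wells and 100% = 60 µM reference IDE inhibitor Ii1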
Target sequence (P14735 whole entry, looked up): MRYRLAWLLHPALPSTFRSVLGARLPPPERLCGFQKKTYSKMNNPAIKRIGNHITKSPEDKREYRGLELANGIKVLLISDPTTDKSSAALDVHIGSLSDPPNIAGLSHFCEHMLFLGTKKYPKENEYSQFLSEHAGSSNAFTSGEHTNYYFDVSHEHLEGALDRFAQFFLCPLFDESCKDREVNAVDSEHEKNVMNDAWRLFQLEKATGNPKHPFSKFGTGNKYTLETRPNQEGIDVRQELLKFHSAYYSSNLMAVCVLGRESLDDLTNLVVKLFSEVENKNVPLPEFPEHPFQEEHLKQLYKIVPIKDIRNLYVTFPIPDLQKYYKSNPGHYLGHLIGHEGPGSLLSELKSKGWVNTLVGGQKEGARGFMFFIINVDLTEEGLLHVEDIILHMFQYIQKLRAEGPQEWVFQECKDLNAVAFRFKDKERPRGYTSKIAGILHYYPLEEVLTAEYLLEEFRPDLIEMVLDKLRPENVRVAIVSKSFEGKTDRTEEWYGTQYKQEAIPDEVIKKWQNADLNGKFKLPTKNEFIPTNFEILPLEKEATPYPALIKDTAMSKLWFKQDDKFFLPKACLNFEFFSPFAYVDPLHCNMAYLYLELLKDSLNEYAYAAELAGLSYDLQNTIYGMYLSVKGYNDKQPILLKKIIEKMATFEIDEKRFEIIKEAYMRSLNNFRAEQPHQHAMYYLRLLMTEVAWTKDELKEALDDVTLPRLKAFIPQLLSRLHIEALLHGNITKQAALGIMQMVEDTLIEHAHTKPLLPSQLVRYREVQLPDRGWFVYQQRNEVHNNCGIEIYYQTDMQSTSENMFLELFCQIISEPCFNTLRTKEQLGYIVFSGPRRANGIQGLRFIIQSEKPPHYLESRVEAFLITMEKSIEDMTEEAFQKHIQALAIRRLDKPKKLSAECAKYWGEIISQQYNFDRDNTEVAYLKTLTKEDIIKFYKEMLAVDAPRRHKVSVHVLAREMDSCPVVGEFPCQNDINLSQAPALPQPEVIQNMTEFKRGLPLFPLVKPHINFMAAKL
RTF Ca sens inh: cardiac RTF calcium desensitization; P19429+P45379; inhibition, % at 7.15 µM; actives 0.12% (n = 340,000); IANBD-labeled cardiac RTF, Ca2+ fluorescence;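 active means inhibition above the mean inhibition of all tested compounds plus 3 SD, cut at about 17% in these data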;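 further: assay run at fixed EC70 calcium of 1.6 mM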
CRFR2-BP antag: CRF-BP/CRF-R2 complex antagonism | actives 0.59% (n = 350,000) | HEK293 CRF-R2/CRF-BP, CRF-induced calcium fluorescence | AID 588475 | inhibition, % at 11.8 µM;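 active means inhibition of the ligand-induced calcium signal above about 50% at the single tested concentration, limit read from the data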
cardiac RTF act: increases calcium sensitivity of human cardiac regulated thin filaments; IANBD-labeled TnC RTF fluorescence at EC20 calcium; 0% EC20 calcium, 100% full calcium; activation, % at 7.2 µM; actives 0.24% (n = 340,000);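 active means activation above the mean over all tested compounds plus 3 SD, cut at about 30% in these data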;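 further: rise in fluorescence read as greater calcium sensitivity of cardiac thin filaments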
IDE act: boosts human insulin-degrading enzyme activity in HEK cells | FAbeta-B cleavage, fluorescence polarization; 0% vehicle, 100% cell-free pure enzyme wells | activation, % at 5.96 µM | actives 0.073% (n = 340,000) | AID 493087;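 active means activation above the mean of all tested compounds plus 3 SD, set per screening campaign, cut at about 17% in these data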
An asterisk follows results filed as active; . = no result shown.

SMILES | CRFR2-BP ag | IDE cell inh | RTF Ca sens inh | CRFR2-BP antag | cardiac RTF act | IDE act
Cc1sccc1C1C(C#N)=C(N)SC(N)=C1C#N | . | 17.6* | . | . | . | .
O=C(Nc1c(C(=O)N2CCOCC2)oc2ccccc12)c1ccccc1Cl | -2.7 | -6.6 | -4.7 | -4.6 | -6.3 | 7.3
CC1(C2CC2)NC(=O)N(CC(=O)Nc2ccccc2F)C1=O (centres undefined) | 3.4 | . | -13.3 | 54.5* | -3.0 | 1.6
N#Cc1ccc2c(=O)n(-c3ccccc3)sc2c1 | 11.2 | . | . | 2.4 | . | .
CCC1(CC)NC(=O)N(CC(=O)NC(=O)NCc2ccccc2)C1=O | 3.1 | 6.6 | -9.5 | -8.7 | -4.0 | 2.2
CC(C)=C1C2CCC1C(C(=O)Nc1sc(C)c(-c3ccc(C(C)C)cc3)c1C(N)=O)C2C(=O)O (centres undefined) | 78.4* | -3.7 | -2.0 | 108.6* | -6.5 | 0.1
Cc1[nH]c2ccc(C(=O)OCC(=O)Nc3cccc(S(N)(=O)=O)c3)cc2c1C | 1.3 | -2.9 | -1.2 | -15.0 | -1.1 | -0.9
CCn1c(SCC(=O)N2CCCCC2)nc2c(c1=O)SCC2 | -0.7 | 6.3 | -2.8 | 51.7* | -2.8 | -0.5
Cc1cccc(C(=O)Nc2scc(-c3ccc(Br)cc3)c2C(=O)O)c1 | 0.5 | 3.8 | -4.3 | 50.4* | -10.9 | 0.1
CCC(c1ccc(O)cc1)C(CC)c1ccc(O)cc1 (centres undefined) | 0.4 | 0.1 | 3.7 | 9.1 | 1.0 | 0.3
O=C(CCCc1ccccc1)N1CCN(c2ccc([N+](=O)[O-])cc2)CC1 | -3.3 | -1.5 | 1.8 | 68.5* | -3.9 | 1.7
N#C/C(=C/c1ccncc1)c1nc2ccccc2c(=O)[nH]1 | 1.1 | 3.5 | -2.7 | 3.2 | -2.3 | 0.5
CCOC(=O)C1C(C)=CC(=O)CC1c1ccco1 (centres undefined) | 22.3 | 3.5 | 4.8 | 67.5* | 7.2 | 4.1
CCOc1ccc(-c2nn(-c3ccccc3)cc2/C=C2\SC(=S)N(C3CCS(=O)(=O)C3)C2=O)cc1 (centres undefined) | 115.3* | -3.6 | -6.2 | -122.2 | 2.7 | 4.0
CCN(CC(=O)Nc1c(F)cccc1F)C(=O)CSc1nnc(-c2ccco2)n1CC | 0.3 | -3.5 | -3.1 | -10.8 | 2.0 | 1.0
O=C(CCCCn1c(=O)c2ccccc2n(Cc2ccc(F)cc2Cl)c1=O)NCc1ccco1 | -2.8 | 1.8 | 5.7 | 75.0* | -4.6 | -0.1
CN(C)c1nc(N)c2nccnc2n1 | 0.7 | . | -2.2 | 15.7 | -4.0 | 5.1
O=C(NCCCCCCNC(=O)N1CCCCCC1)N1CCCCCC1 | -2.8 | -1.8 | -11.6 | 75.7* | 9.9 | -5.1
Cc1ccccc1NS(=O)(=O)c1ccc(C(=O)N(C)CC(=O)Nc2ccccc2Br)cc1 | -1.1 | -0.8 | 1.2 | 87.8* | 8.9 | 2.0
CCCC[C@@H]1CNCCN1CC1(c2ccccc2)CC1 | 1.1 | 1.6 | 4.6 | 23.7 | 7.5 | -3.6
COc1ccc(C2C=C(c3ccc(C)c(C)c3)Nc3ncnn32)c(OC)c1OC (centres undefined) | 0.4 | -1.3 | 1.3 | 9.6 | 14.4 | -6.3
O=C(O)c1cccc(NN=C2c3ccccc3-c3ccccc32)c1 | -0.1 | . | 8.9 | 26.7 | 3.0 | 2.2
CCOC(=O)C1CCN(c2ncnc3c2nnn3Cc2ccccc2Cl)CC1 | -1.0 | 1.0 | 2.7 | 59.4* | -6.8 | 2.8
Cc1ccc(NC(=O)CSc2nc3ccccc3c(=O)n2CCCC(=O)NCCCN2CCOCC2)cc1 | 3.4 | -0.8 | -2.1 | 71.6* | 1.2 | 5.1
COc1cc(CN(C2CCCCC2C)S(=O)(=O)c2ccc(S(=O)(=O)NC3CC3)cc2)cc(OC)c1OC (centres undefined) | 0.5 | 2.0 | 7.3 | -0.8 | 1.6 | 7.1
CCOc1ccc(CNC2CCCCCCC2)cc1OC | -0.4 | -0.3 | 0.2 | 1.2 | -2.2 | 7.0
CCN(CC(=O)NCc1cccs1)C(=O)c1cccc(S(=O)(=O)NCc2ccccc2)c1 | -1.3 | -12.9 | 0.1 | -8.1 | 2.1 | -2.2
COc1ccc(S(=O)(=O)N(C(C)=O)c2ccc3oc(=O)sc3c2)cc1 | -0.8 | 24.9* | -6.0 | -8.1 | 5.7 | -18.6
CC(C=NNc1ccc([N+](=O)[O-])cn1)=Cc1ccccc1 | 1.1 | . | 0.2 | -3.0 | -1.8 | 3.7
